Laboratory results as given in the supplement of paper PMC8728848.
About 410 targets per protein were measured; listed, in parts, are those with the strongest signals and a random draw of the rest.

Tests used:
Experiment in all cases: glycan array binding signal (z-score within array); higher = stronger binding
Settings in all cases: glycan notation: IUPAC condensed, linker removed
[1] = biological target: Fuc(a1-2)Gal(b1-3)GalNAc(a1-3)[Fuc(a1-2)]Gal(b1-4)GlcNAc
How it was run: (§1)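 The Consortium for Functional Glycomics database supplied 3228 glycan arrays, of which those lacking an available protein sequence were dropped. The binding signal, a within-array Z-score, was averaged across arrays of the same protein sequence and across linkers. Negative scores can be read as non-binding.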

[2] = biological target: Fuc(a1-2)Gal(b1-3)GalNAc(b1-3)Gal
How it was run: as §1

[3] = biological target: Fuc(a1-2)Gal(b1-3)GlcNAc(b1-3)Gal(b1-4)Glc
How it was run: as §1

[4] = biological target: Fuc(a1-2)Gal(b1-3)GlcNAc(b1-3)[Neu5Ac(a2-6)Gal(b1-4)GlcNAc(b1-6)]Gal(b1-4)Glc
How it was run: as §1

[5] = biological target: Fuc(a1-2)Gal(b1-4)[Fuc(a1-3)]GlcNAc(b1-2)Man(a1-3)[Fuc(a1-2)Gal(b1-4)[Fuc(a1-3)]GlcNAc(b1-2)Man(a1-6)]Man(b1-4)GlcNAc(b1-4)GlcNAc
How it was run: as §1

[6] = biological target: Fuc(a1-2)Gal(b1-4)[Fuc(a1-3)]GlcNAc(b1-3)GalNAc
How it was run: as §1

[7] = biological target: Fuc(a1-2)[GalNAc(a1-3)]Gal(b1-3)GlcNAc(b1-2)Man(a1-3)[Fuc(a1-2)[GalNAc(a1-3)]Gal(b1-3)GlcNAc(b1-2)Man(a1-6)]Man(b1-4)GlcNAc(b1-4)GlcNAc
How it was run: as §1

[8] = biological target: Fuc(a1-2)[GalNAc(a1-3)]Gal(b1-3)GlcNAc(b1-2)Man(a1-3)[Fuc(a1-2)[GalNAc(a1-3)]Gal(b1-3)GlcNAc(b1-2)Man(a1-6)]Man(b1-4)GlcNAc(b1-4)[Fuc(a1-6)]GlcNAc
How it was run: as §1

[9] = biological target: Fuc(a1-2)[GalNAc(a1-3)]Gal(b1-4)GlcNAc(b1-3)Gal(b1-4)GlcNAc
How it was run: as §1

[10] = biological target: Fuc(a1-3)[Gal(b1-4)]GlcNAc(b1-6)GalNAc
How it was run: as §1

[11] = biological target: Gal(a1-4)Gal(b1-3)GlcNAc(b1-2)Man(a1-3)[Gal(a1-4)Gal(b1-3)GlcNAc(b1-2)Man(a1-6)]Man(b1-4)GlcNAc(b1-4)GlcNAc
How it was run: as §1

[12] = biological target: Gal(a1-4)Gal(b1-4)Glc
How it was run: as §1

[13] = biological target: Gal(b1-3)Gal(b1-4)GlcNAc
How it was run: as §1

[14] = biological target: Gal(b1-3)GalNAc
How it was run: as §1

[15] = biological target: Gal(b1-3)[Fuc(a1-4)]GlcNAc(b1-2)Man(a1-3)[Gal(b1-3)[Fuc(a1-4)]GlcNAc(b1-2)Man(a1-6)]Man(b1-4)GlcNAc(b1-4)GlcNAc
How it was run: as §1

[16] = biological target: Gal(b1-3)[Fuc(a1-4)]GlcNAc(b1-3)Gal(b1-4)GlcNAc
How it was run: as §1

[17] = biological target: Gal(b1-4)GlcNAc(b1-2)Man(a1-3)[Man(a1-6)]Man(b1-4)GlcNAc(b1-4)GlcNAc
How it was run: as §1

[18] = biological target: Gal3S(b1-4)Glc6S
How it was run: as §1

[19] = biological target: GalNAc(b1-3)Gal
How it was run: as §1

[20] = biological target: GalNAc(b1-4)GlcNAc(b1-2)Man(a1-3)[GalNAc(b1-4)GlcNAc(b1-2)Man(a1-6)]Man(b1-4)GlcNAc(b1-4)GlcNAc
How it was run: as §1

[21] = biological target: GlcNAc(a1-4)Gal(b1-4)GlcNAc(b1-3)Gal(b1-4)GlcNAc
How it was run: as §1

[22] = biological target: GlcNAc(b1-2)[GlcNAc(b1-6)]Man(a1-6)[GlcNAc(b1-2)Man(a1-3)]Man(b1-4)GlcNAc(b1-4)GlcNAc
How it was run: as §1

[23] = biological target: GlcNAc(b1-3)[GlcNAc(b1-6)]GalNAc
How it was run: as §1

[24] = biological target: Kdn(a2-3)Gal(b1-4)[Fuc(a1-3)]GlcNAc
How it was run: as §1

[25] = biological target: Kdn(a2-6)Gal(b1-4)GlcNAc
How it was run: as §1

[26] = biological target: Man(a1-2)Man(a1-2)Man(a1-3)Man
How it was run: as §1

[27] = biological target: Man(a1-2)Man(a1-2)Man(a1-6)[Man(a1-3)]Man
How it was run: as §1

[28] = biological target: Man(a1-2)Man(a1-3)[Man(a1-2)Man(a1-6)]Man(a1-6)[Man(a1-2)Man(a1-2)Man(a1-3)]Man
How it was run: as §1

[29] = biological target: Neu5Ac(a2-3)Gal(b1-3)GlcNAc(b1-3)GalNAc
How it was run: as §1

[30] = biological target: Neu5Ac(a2-3)Gal(b1-3)[Neu5Ac(a2-6)]GalNAc
How it was run: as §1

[31] = biological target: Neu5Ac(a2-3)Gal(b1-4)GlcNAc(b1-3)Gal
How it was run: as §1

[32] = biological target: Neu5Ac(a2-3)Gal(b1-4)[Fuc(a1-3)]GlcNAc(b1-3)Gal(b1-4)GlcNAc
How it was run: as §1

[33] = biological target: Neu5Ac(a2-3)Gal(b1-4)[Fuc(a1-3)]GlcNAc(b1-3)Gal(b1-4)[Fuc(a1-3)]GlcNAc(b1-3)Gal(b1-4)[Fuc(a1-3)]GlcNAc
How it was run: as §1

[34] = biological target: Neu5Ac(a2-3)Gal6S(b1-4)GlcNAc
How it was run: as §1

[35] = biological target: Neu5Ac(a2-3)[Neu5Ac(a2-6)]GalNAc
How it was run: as §1

[36] = biological target: Neu5Ac(a2-6)Gal(b1-4)GlcNAc(b1-2)Man(a1-6)[Man(a1-3)]Man(b1-4)GlcNAc(b1-4)GlcNAc
How it was run: as §1

[37] = biological target: Neu5Ac(a2-8)Neu5Ac(a2-8)Neu5Ac(a2-3)Gal(b1-4)Glc
How it was run: as §1

[38] = biological target: Neu5Ac9Ac(a2-3)Gal(b1-3)GlcNAc
How it was run: as §1

B1: 3FTT (Staphylococcus aureus), Q5HCZ5 (protein)
chain: MTEKEKMLAEKWYDANFDQYLINERARAKDICFELNHTRPSATNKRKELIDQLFQTTTDNVSISIPFDTDYGWNVKLGKNVYVNTNCYFMDGGQITIGDNVFIGPNCGFYTATHPLNFHHRNEGFEKAGPIHIGSNTWFGGHVAVLPGVTIGEGSVIGAGSVVTKDIPPHSLAVGNPCKVVRKIDNDLPSETLNDETIK
glycan array binding signal (z-score) [1]: -0.281 | glycan array binding signal (z-score) [2]: 1.06 | glycan array binding signal (z-score) [3]: -0.165 | glycan array binding signal (z-score) [4]: -0.004 | glycan array binding signal (z-score) [5]: 0.815 | glycan array binding signal (z-score) [6]: 1.26 | glycan array binding signal (z-score) [7]: 0.032 | glycan array binding signal (z-score) [8]: 0.227 | glycan array binding signal (z-score) [9]: -0.09 | glycan array binding signal (z-score) [10]: 0.714 | glycan array binding signal (z-score) [11]: -0.237 | glycan array binding signal (z-score) [12]: -0.171 | glycan array binding signal (z-score) [13]: 0.256 | glycan array binding signal (z-score) [14]: -0.105 | glycan array binding signal (z-score) [15]: 19.9 | glycan array binding signal (z-score) [16]: -0.017 | glycan array binding signal (z-score) [17]: -0.261 | glycan array binding signal (z-score) [18]: 0.798 | glycan array binding signal (z-score) [19]: -0.332 | glycan array binding signal (z-score) [20]: 5.95 | glycan array binding signal (z-score) [21]: 0.607 | glycan array binding signal (z-score) [22]: -0.134 | glycan array binding signal (z-score) [23]: -0.288 | glycan array binding signal (z-score) [24]: 0.16 | glycan array binding signal (z-score) [25]: -0.292 | glycan array binding signal (z-score) [26]: -0.082 | glycan array binding signal (z-score) [27]: -0.073 | glycan array binding signal (z-score) [28]: -0.089 | glycan array binding signal (z-score) [29]: -0.066 | glycan array binding signal (z-score) [30]: -0.057 | glycan array binding signal (z-score) [31]: 0.012 | glycan array binding signal (z-score) [32]: 0.162 | glycan array binding signal (z-score) [33]: -0.195 | glycan array binding signal (z-score) [34]: 0.037 | glycan array binding signal (z-score) [35]: 0.223 | glycan array binding signal (z-score) [36]: -0.226 | glycan array binding signal (z-score) [37]: 0.056 | glycan array binding signal (z-score) [38]: -0.153
